Screens as filed in PubChem BioAssay.
The list is not random: actives were taken first. Their share in the collection is about 1.8%.
IkB sig inh – IkB pathway inhibition in ABC-DLBCL cells; ABC-DLBCL IkBa-CBG/CBR dual luciferase ratio, 4 h; response scale: scaled: untreated 0%, proteasome inhibitor 100%; actives 0.04% (n = 110,000); AID 445; Potency, µM (titrated, usually from 57.1 µM); active means well fitted curve in the direction sought with a large enough effect in the signal ratio, not every such curve was filed as active; inconclusive means small, poorly fitted or top-dose-only effect, or a change in a side signal; the % refers to the signal ratio;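 further: the direction sought is a rising ratio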
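In this assay, an IκBα–CBG68 fusion accumulates when IKK-driven degradation is blocked; native CBR normalizes for cell number. OCI-Ly3 cells were treated 4 h with compound and doxycycline, then green and red light read after Chroma-Glo addition.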
p53ts 39C tox – cytotoxicity in p53ts cells at nonpermissive temperature. H1299-p53A138V viability at 39C, ATP luminescence, 24 h. Potency, µM (series often up to 46.1 µM), most hits filed as cytotoxic. actives 1.5% (n = 130,000); further: nearly all actives have a fitted effect of over 55% in size
p53ts 32C tox – kills p53ts cells at the permissive temperature; actives 0.93% (n = 130,000); H1299-p53A138V at 32C, ATP luminescence viability, 24 h; AID 924; Potency, µM (titrated, usually from 46.1 µM), hits mostly cytotoxic; further: nearly all actives have a fitted effect of over 55% in size
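H1299-p53 A138V cells (temperature-sensitive p53) exposed 24 h to up to 46 uM compound at 32C, where p53 is wild-type in conformation. Viability read as ATP luminescence and normalised to DMSO and 100 uM tamoxifen. AC50 fitted with the Hill equation.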
Imprint erasure – induces erasure of genomic imprints in mouse ES cells; mouse ES Peg3-LacZ reporter, beta-gal luminescence, 40 h; Potency, µM (series often up to 60.7 µM), most hits filed as activators; actives 0.02% (n = 110,000); AID 1948
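Each well holds 300 Peg3LacZ-Neo (maternal) female ES cells incubated 40 h at 37C, 5% CO2. LacZ is measured by BetaGlo luminescence, with AC50 and maximum efficacy derived from dose-response curves.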
Numbers stand for hits; [ ] = dose if it differs, or a comment. Unless noted, the call rests on the fitted dose curve; in most records, active means well fitted curve in the direction sought with a large enough effect; inconclusive means small, poorly fitted or top-dose-only effect, or another doubt; inactive means no such curve, though single readings can be large; an effect the other way counts as inactive or inconclusive.

Results for COc1ccccc1Nc1nn2c(=O)c3ccc(C(=O)NCc4cccs4)cc3nc2s1 ?
IkB sig inh: inconclusive; p53ts 39C tox: 10µM; p53ts 32C tox: 3.16µM; Imprint erasure: inactive[10.9 µM]

How did Nn1c(-c2cccs2)nc2sc3c(c2c1=O)CCCC3 do in these assays?
IkB sig inh: inconclusive; p53ts 39C tox: inconclusive; p53ts 32C tox: 10µM; Imprint erasure: inactive

What do the screens show for `O=C(CON1C(=O)c2ccccc2C1=O)c1ccccc1`?
IkB sig inh: inactive[11.4 µM]; p53ts 39C tox: inactive[9.22 µM]; p53ts 32C tox: inactive[9.22 µM]; Imprint erasure: inactive[10.9 µM]

What do the screens show for `CCC(=O)NC(c1ccccc1OC)c1ccc2cccnc2c1O` (stereo not given)?
p53ts 39C tox: inactive; p53ts 32C tox: inactive

What do the screens show for `CS(=O)(=O)Nc1cccc(-c2nccc(-n3ccnc3)n2)c1`?
IkB sig inh: inactive[11.4 µM]; p53ts 39C tox: inactive; p53ts 32C tox: inactive; Imprint erasure: inactive

What do the screens show for `CO/N=C(\C(=O)N[C@@H]1C(=O)N2C(C(=O)O)=C(CSc3nc(=O)c(O)nn3C)CS[C@@H]12)c1csc(N)n1`?
IkB sig inh: inactive; p53ts 39C tox: inactive; p53ts 32C tox: inactive

Results for Cc1cc(C)cc(Nc2cc(C(=O)NCCCN(Cc3ccccc3)C(C)C)c3ccccc3n2)c1 ?
IkB sig inh: inconclusive; p53ts 39C tox: 15.8µM; p53ts 32C tox: inactive; Imprint erasure: inactive[10.9 µM]

Results for CCC(=O)N1CCc2cc(Br)cc(S(=O)(=O)N3CCC(C(=O)Nc4ccccc4F)CC3)c21 ?
IkB sig inh: inconclusive; p53ts 39C tox: inactive; p53ts 32C tox: inactive; Imprint erasure: inactive[10.9 µM]

Results for Cc1cc2nc(-c3cccc(NC(=O)C(C)C)c3C)oc2cc1C ?
IkB sig inh: inactive; p53ts 39C tox: 0.126µM; p53ts 32C tox: inconclusive; Imprint erasure: inactive[10.9 µM]

How did Cc1ccc(C)c(N2CCN(CCCNC(=O)c3cnn(-c4cccc(Cl)c4)c3C3CCN(C(=O)OC(C)(C)C)CC3)CC2)c1 do in these assays?
IkB sig inh: inconclusive; p53ts 39C tox: inconclusive; p53ts 32C tox: inconclusive; Imprint erasure: inactive[10.9 µM]

What do the screens show for `CCN(Cc1ccccc1)S(=O)(=O)c1ccc(C(=O)Nc2nnc(-c3ccccc3OC)o2)cc1`?
IkB sig inh: inactive; p53ts 39C tox: 13µM; p53ts 32C tox: inactive; Imprint erasure: inactive

How did O=C(N/N=C/c1ccccc1O)c1cc(-c2ccccc2)n[nH]1 do in these assays?
p53ts 39C tox: 15.8µM; p53ts 32C tox: inactive

How did COc1cc2c(cc1NC(=O)C(C)Oc1ccc(Cl)cc1Cl)oc1ccccc12 (stereo not given) do in these assays?
IkB sig inh: inconclusive; p53ts 39C tox: inactive; p53ts 32C tox: inactive; Imprint erasure: inactive[10.9 µM]

What do the screens show for `Cc1ccc(-n2ncc3c(NCCCN(C)C)ncnc32)cc1Cl`?
IkB sig inh: inactive; p53ts 39C tox: 16µM; p53ts 32C tox: inactive; Imprint erasure: inactive[10.9 µM]

Results for OC(CN1CCC(Cc2ccc(F)cc2)CC1)c1ccc(Cl)cc1 (stereo not given) ?
p53ts 39C tox: inconclusive; p53ts 32C tox: inactive; Imprint erasure: inactive

How did Cc1ccccc1C(=O)Nc1cccc(C(=O)OCc2cc(=O)n3c4c(sc3n2)CCCC4)c1 do in these assays?
IkB sig inh: inconclusive; p53ts 39C tox: inactive; p53ts 32C tox: inactive; Imprint erasure: inactive[10.9 µM]

Results for c1ccc(C2=NN[C@@H]3c4ccccc4-c4ccccc4N3C2)cc1 ?
IkB sig inh: inactive[11.4 µM]; p53ts 39C tox: inactive[9.22 µM]; p53ts 32C tox: inactive[9.22 µM]; Imprint erasure: inactive[10.9 µM]

Results for Cc1cc(C(=O)CN2C(=O)c3ccccc3S2(=O)=O)c(C)n1CC1CCCO1 (stereo not given) ?
IkB sig inh: inactive; p53ts 39C tox: 1µM; p53ts 32C tox: 2.51µM; Imprint erasure: inactive

Results for Cc1ccccc1N1C(=O)c2ccccc2NC1c1ccncc1 (stereo not given) ?
p53ts 39C tox: inactive; p53ts 32C tox: inactive

What do the screens show for `COC(=O)c1ccc(OCC(=O)c2ccc(O)cc2O)cc1`?
IkB sig inh: inconclusive; p53ts 39C tox: 12.6µM; p53ts 32C tox: 12.6µM; Imprint erasure: inactive

What do the screens show for `CC(=O)NCCNc1nc(-c2ccc3c(c2)OCO3)nc2ccccc12`?
IkB sig inh: inactive[11.4 µM]; p53ts 39C tox: inactive; p53ts 32C tox: inactive; Imprint erasure: inactive

What do the screens show for `COc1cccc2sc(N(Cc3cccnc3)C(=O)c3ccc(S(=O)(=O)N(C)C)cc3)nc12`?
IkB sig inh: inconclusive; p53ts 39C tox: inactive; p53ts 32C tox: inactive; Imprint erasure: inactive[10.9 µM]

How did COc1cccc(-c2nc(NCc3cccnc3)c3ccccc3n2)c1 do in these assays?
IkB sig inh: inactive[11.4 µM]; p53ts 39C tox: inactive; p53ts 32C tox: inactive; Imprint erasure: inactive

How did COc1cccc(NC(=O)CSc2nnc(-c3ccc(C)cc3)o2)c1 do in these assays?
IkB sig inh: inactive; p53ts 39C tox: inconclusive; p53ts 32C tox: inactive; Imprint erasure: inactive

Results for CS(=O)(=O)c1ccc2nc(NC(=O)c3ccco3)sc2c1 ?
IkB sig inh: inconclusive; p53ts 39C tox: 12.6µM; p53ts 32C tox: 12.6µM; Imprint erasure: inactive

What do the screens show for `Cc1ccc(C)c(N2CCN(CCCNC(=O)c3cnn(-c4ccccc4Cl)c3C3CCN(C(=O)OC(C)(C)C)CC3)CC2)c1`?
IkB sig inh: inconclusive; p53ts 39C tox: 16µM; p53ts 32C tox: inactive; Imprint erasure: inactive[10.9 µM]

Results for O=C(CCS(=O)(=O)c1nc(-c2cccs2)cc(C(F)(F)F)n1)Nc1cc(Br)ccc1O ?
IkB sig inh: inconclusive; p53ts 39C tox: 7.9µM; p53ts 32C tox: inconclusive; Imprint erasure: inactive[10.9 µM]

Results for OC[C@H]1O[C@@H](n2cnc3c(NCc4ccccc4)ncnc32)[C@H](O)[C@@H]1O ?
p53ts 39C tox: 10µM; p53ts 32C tox: 6.31µM; Imprint erasure: inactive

How did O=S(=O)(Nc1ccc(Cl)cc1Cl)c1cc(Cl)ccc1Cl do in these assays?
p53ts 39C tox: inactive; p53ts 32C tox: inactive

How did CCCc1ccc(-c2ccc(F)c(N)c2)nc1 do in these assays?
IkB sig inh: inconclusive; p53ts 39C tox: 7.94µM; p53ts 32C tox: 3.98µM; Imprint erasure: inactive

Results for Cc1nn2c(C)c(C(=O)N3CCN(c4ccc(Cl)cc4)CC3)cnc2c1-c1ccc(F)cc1 ?
IkB sig inh: inactive; p53ts 39C tox: inactive; p53ts 32C tox: inactive; Imprint erasure: inactive[10.9 µM]

How did CCOc1ccc(-c2cc(CCCC(=O)Nc3cc(OC)ccc3OC)no2)cc1 do in these assays?
IkB sig inh: inconclusive; p53ts 39C tox: inactive; p53ts 32C tox: inactive; Imprint erasure: inactive

Results for CCn1c(=NC(=O)c2ccc3c(c2)OCCO3)sc2c(C)ccc(OC)c21 ?
IkB sig inh: inactive; p53ts 39C tox: 10µM; p53ts 32C tox: inactive; Imprint erasure: inactive[10.9 µM]

What do the screens show for `CCc1ccc(NC(=O)CSc2nc3n[nH]c(C)c3c(=N)n2-c2ccccc2C)cc1`?
IkB sig inh: inactive; p53ts 39C tox: 10µM; p53ts 32C tox: inactive; Imprint erasure: inactive[10.9 µM]

Results for Cc1nn(Cc2ccc(Cl)cc2)c(C)c1NC(=O)c1cc(-c2ccc3c(c2)OCO3)on1 ?
IkB sig inh: inactive; p53ts 39C tox: inconclusive; p53ts 32C tox: inconclusive; Imprint erasure: inactive

What do the screens show for `Cc1ccc(-n2c(SCC(=O)NCc3ccccc3)nc3n[nH]c(C)c3c2=N)cc1Cl`?
IkB sig inh: inactive; p53ts 39C tox: 20µM; p53ts 32C tox: inactive; Imprint erasure: inactive[10.9 µM]

How did CCCCOc1cccc(C(=O)Nc2cc3nn(-c4ccc(F)cc4)nc3cc2C)c1 do in these assays?
IkB sig inh: inactive; p53ts 39C tox: inactive; p53ts 32C tox: inactive; Imprint erasure: inactive[10.9 µM]

What do the screens show for `CCS(=O)(=O)c1oc(-c2ccc(F)cc2)nc1S(=O)(=O)c1ccc(Br)cc1`?
IkB sig inh: inconclusive; p53ts 39C tox: 1.6µM; p53ts 32C tox: 7.1µM; Imprint erasure: inactive[10.9 µM]
